Experimental data taken from PubChem BioAssay AID1159580 (chemical genetic matrix, 2015).
About 2,000 (36%) of roughly 5,500 compounds were called active. Roughly 18% stayed inconclusive and do not appear here. No stated cut-off is given here; in the data, active means normalized growth mostly below about 0.91 (no sharp cut-off); inconclusive means no clear call, values can overlap the other calls; inactive means mostly above about 0.92. The list shows a part of the results.

Experiment: chemical genetic growth profiling, strain panel (AID 1159580);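 further: tested at 20 µM; growth read once vehicle control cultures reached saturation at 30 °C; 1 = growth at the plate median or of vehicle wells; lower values mean less growth of the strain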
Settings: S. cerevisiae deletion strains, growth OD

Measured: normalized growth

CN(C)CCCO[C@H]1[C@@H](C(O)CO)OC2OC(C)(C)O[C@@H]21 (stereo partly specified)
inactive: locus YJR075W, strain HOC1, active compounds read low 0.981 | locus YKL009W, strain mrt4, active compounds read low 0.988 | locus YKL068W, active compounds read low 0.99 | locus YKL085W, strain MDH1 (second series), active compounds read low 1.01 | locus YKL085W, strain MDH1, active compounds read low 1.01 | locus YKL160W, strain elf1, active compounds read low 0.975 | locus YKL190W, strain CNB1, active compounds read low 0.97 | locus YKR026C, strain gcn3, active compounds read low 0.991 | locus YKR091W, strain srl3, active compounds read low 0.98 | locus YLL001W, strain dnm1, active compounds read low 0.94 | locus YLL026W, active compounds read low 0.985 | locus YLL041C, strain sdh2, active compounds read low 0.993 | locus YLR027C, strain aat2, active compounds read low 0.997 | locus YLR039C, strain RIC1, active compounds read low 0.993 | locus YLR058C, strain SHM2, active compounds read low 0.985 | locus YLR102C, strain apc9, active compounds read low 0.988 | locus YLR113W, strain HOG1, active compounds read low 0.985 | locus YLR221C, strain rsa3, active compounds read low 0.957 | locus YLR258W, strain gsy2, active compounds read low 0.998 | locus YLR262C, strain YPT6 (second series), active compounds read low 0.978 | locus YLR262C, strain YPT6, active compounds read low 1.04 | locus YLR268W, strain sec22, active compounds read low 0.945 | locus YLR320W, strain mms22, active compounds read low 0.963 | locus YLR330W, strain CHS5, active compounds read low 0.995 | locus YLR342W, strain FKS1 (second series), active compounds read low 0.896 | locus YLR342W, strain FKS1, active compounds read low 0.985 | locus YLR357W, strain rsc2, active compounds read low 0.955 | locus YLR370C, strain arc18, active compounds read low 0.977 | locus YLR371W, strain rom2, active compounds read low 0.993 | locus YLR384C, strain iki3, active compounds read low 0.972 | locus YML016C, strain PPZ1, active compounds read low 0.979 | locus YML032C, strain rad52, active compounds read low 0.945 | locus YML120C, strain ndi1, active compounds read low 0.964 | locus YML124C, strain tub3, active compounds read low 0.98 | locus YMR058W, strain fet3, active compounds read low 0.975 | locus YMR078C, strain ctf18, active compounds read low 0.969 | locus YMR125W, strain sto1, active compounds read low 0.978 | locus YMR129W, active compounds read low 0.993 | locus YMR205C, strain PFK2, active compounds read low 0.961 | locus YMR231W, strain pep5, active compounds read low 0.991 | locus YMR263W, strain SAP30, active compounds read low 0.942 | locus YMR307W, strain GAS1, active compounds read low 0.937 | locus YNL067W, strain RPL9B, active compounds read low 0.974
active: locus YKR001C, strain vps1, active compounds read low 0.867 | locus YLR418C, strain cdc73, active compounds read low 0.748 | locus YMR223W, strain ubp8, active compounds read low 0.902
